The values that follow come from PMC7826789 (International Journal of Molecular Sciences, 2021).

For experiment [1], the system named is T1, PIP5K2B.
T1 construct: gene PIP4K2B
The note with it: Compound Concentration (nM):1000.

The test system of experiment [2] is T2, PIP5K2C.
T2 construct: gene PIP4K2C
The settings on record: Compound Concentration (nM):1000.

The subject of experiment [3] is T3, PKAC-alpha.
T3 construct: gene PRKACA
The settings on record: Compound Concentration (nM):1000.

Experiment [4] has as its system T4, PKAC-beta.
T4 construct: gene PRKACB
The settings on record: Compound Concentration (nM):1000.

For experiment [5], the system named is PKMYT1. The note with it: Compound Concentration (nM):1000.
The subject of experiment [6] is PKN1. The note with it: Compound Concentration (nM):1000.
Experiment [7] deals with PKN2. The note with it: Compound Concentration (nM):1000.
Experiment [8] deals with PKNB(M.tuberculosis). The note with it: 1 µM.
The test system of experiment [9] is PLK1. The note with it: Compound Concentration (nM):1000.
For experiment [10], the system named is PLK2. The settings on record: Compound Concentration (nM):1000.

Each structure is given as a SMILES string.
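Also: KINOMEscan scanMAX binding as percent activity remaining versus control; lower means stronger binding.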

In the case of `NS(=O)(=O)c1ccc(N/N=C2\C(=O)Nc3ccc(-c4cnco4)cc32)cc1` [GW276655], the “Percent Control” value was 69% in experiment [1]; 100% in [2]; 88% in [3]; 94% in experiment [4]; 95% in experiment [5]; 100% in experiment [6]. Also, the “Percent Control” value in [7] came to 87%; in experiment [8], 78%; in experiment [9], 77%; in experiment [10] it was 83%.

With `COc1ccc2cc(-c3c(-c4ccncc4)nc(-c4ccc(S(C)(=O)=O)cc4C)n3C)ccc2c1` [SB-633825], the “Percent Control” value is 83% in experiment [1]; 73% in [2]; 96% in [3]; 65% in [4]; 89% in experiment [5]; 86% in experiment [6]. Besides, the “Percent Control” value in [7] was found to be 100%; in experiment [8], 83%; in [9], 63%; in experiment [10], 89%.

On to `C/C(Nc1ccc(S(N)(=O)=O)cc1)=C1/C(=O)Nc2ccccc21` [GW335962X], for which the “Percent Control” value is 100% in experiment [1]; 93% in experiment [2]; 100% in experiment [3]; 87% in experiment [4]; 91% in [5]; 83% in experiment [6]. Moreover, the “Percent Control” value in experiment [7] worked out at 74%; in [8] it was 83%; in [9] it was 90%; in experiment [10], 87%.

As to `COc1cc(/C=N/Nc2ncnc3[nH]ncc23)ccc1O` [GW578748X], the “Percent Control” value in experiment [1] was 74%; in experiment [2], 24%; in [3], 100%; in experiment [4], 100%; in experiment [5], 100%; in [6] it was 100%. The “Percent Control” value in [7] is 100%; in [8] it was 50%; in [9], 84%; in experiment [10] it was 31%.

Turning to `NS(=O)(=O)c1ccc(N/N=C2\C(=O)Nc3ccc(Cl)cc32)cc1` [GW280670X], the “Percent Control” value in experiment [1] was 98%; in [2] it was 81%; in [3], 100%; in experiment [4], 100%; in experiment [5] it was 100%; in [6] it was 100%. In addition, the “Percent Control” value in [7] is given as 97%; in experiment [8], 100%; in [9], 100%; in experiment [10], 100%.

With `COc1cc(C)c(N(C)C(=O)CN(C)C)cc1Nc1nc(Nc2cccc(F)c2C(N)=O)c2cc[nH]c2n1` [GSK2219385], the “Percent Control” value in [1] was 100%; in experiment [2] it was 92%; in [3], 100%; in experiment [4] it was 100%; in experiment [5], 78%; in experiment [6], 89%. Moreover, the “Percent Control” value in experiment [7] was 88%; in experiment [8], 63%; in experiment [9], 81%; in [10] it was 100%.

For `Cl.O=C(Nc1ccc(Oc2ccc3[nH]c(NC(=O)c4ccco4)nc3c2)cc1)Nc1cc(C(F)(F)F)ccc1F` [GW683134A], the “Percent Control” value in experiment [1] was 100%; in experiment [2], 76%; in experiment [3], 100%; in [4], 100%; in experiment [5], 100%; in [6], 100%. Further, the “Percent Control” value in experiment [7] is 79%; in experiment [8], 99%; in experiment [9], 100%; in [10], 88%.

For the compound `CC(C)COC(=O)c1ccc2c(c1)/C(=C/Nc1ccc(S(N)(=O)=O)cc1)C(=O)N2` [GW416981X], the “Percent Control” value was 100% in experiment [1]; 65% in experiment [2]; 100% in experiment [3]; 100% in experiment [4]; 100% in experiment [5]; 100% in experiment [6]. The “Percent Control” value was found to be 71% in [7], 86% in experiment [8], 100% in experiment [9] and 59% in experiment [10].

`Cl.O=S1CCN(Cc2ccc(-c3ccc4ncnc(Nc5ccc(OCc6ccccc6)c(F)c5)c4c3)o2)CC1` [GW576924A]: the “Percent Control” value in [1] is 100%; in [2] it was 63%; in [3] it was 100%; in experiment [4], 100%; in [5], 100%; in [6], 100%. Also, the “Percent Control” value in experiment [7], in experiment [8], in experiment [9] and in [10] was 100% in each case.

`COC(=O)Nc1nc2ccc(Oc3ccc(NC(=O)Nc4cc(C(F)(F)F)ccc4F)cc3)cc2s1.Cl` [GW693917A]: the “Percent Control” value in experiment [1] was 100%; in experiment [2] it was 96%; in [3], 100%; in experiment [4], 95%; in [5], 95%; in experiment [6], 82%. The “Percent Control” value in [7] is given as 57%; in experiment [8] it was 70%; in experiment [9], 67%; in experiment [10] it was 96%.

On to `CC1=C(C(=O)Nc2ccc3[nH]ncc3c2)C(c2ccc3ccccc3c2)CC(=O)N1` (stereo not shown) [GSK270822A], for which the “Percent Control” value was 100% in experiment [1]; 83% in experiment [2]; 64% in [3]; 68% in [4]; 90% in experiment [5]; 45% in [6]. In addition, the “Percent Control” value in experiment [7] is on record as 76%; in [8], 87%; in experiment [9], 73%; in [10] it was 100%.

With `CC1=C(C(=O)Nc2ccc3[nH]ncc3c2)C(c2ccc(Cl)c(Cl)c2)CC(=O)N1` (stereo not shown) [GSK299115A], the “Percent Control” value in [1] was 99%; in experiment [2] it was 82%; in experiment [3], 81%; in [4], 63%; in experiment [5] it was 77%; in [6], 39%. Also, the “Percent Control” value in [7] was found to be 65%; in experiment [8] it was 85%; in [9] it was 70%; in [10] it was 100%.

Regarding `NS(=O)(=O)c1ccc(N/N=C2\C(=O)Nc3ccc(C(=O)NCc4ccncc4)cc32)cc1` [GW300657X], the “Percent Control” value in experiment [1] is 100%; in experiment [2], 51%; in [3] it was 100%; in experiment [4] it was 100%; in experiment [5] it was 83%; in [6] it was 100%. For the same compound, the “Percent Control” value in experiment [7] worked out at 81%; in [8], 100%; in [9] it was 74%; in experiment [10] it was 90%.

For `NS(=O)(=O)c1ccc(Nc2ncc(-c3ccccc3)o2)cc1` [GW572399X], the “Percent Control” value is 100% in experiment [1]; 29% in [2]; 100% in experiment [3]; 100% in experiment [4]; 100% in [5]; 100% in [6]. Also, the “Percent Control” value in experiment [7] is 100%; in [8] it was 76%; in [9], 100%; in experiment [10], 86%.

Consider `CCS(=O)(=O)c1ccc(OC)c(Nc2ncc(-c3cccc(F)c3)o2)c1` [GW621970X], for which the “Percent Control” value was 99% in experiment [1]; 3.8% in experiment [2]; 100% in experiment [3]; 100% in experiment [4]; 100% in [5]; 100% in experiment [6]. Also, the “Percent Control” value in experiment [7] is 68%; in experiment [8], 100%; in experiment [9], 96%; in experiment [10] it was 93%.

As to `Nc1ncnc2occ(-c3ccc(NC(=O)Nc4cc(C(F)(F)F)ccc4F)cc3)c12` [GW770249X], the “Percent Control” value in experiment [1] was 100%; in experiment [2], 77%; in experiment [3] it was 100%; in [4], 100%; in [5] it was 100%; in experiment [6] it was 100%. Besides, the “Percent Control” value amounted to 90% in experiment [7], 100% in experiment [8], 100% in [9] and 1.9% in experiment [10].

Regarding `COc1ccc2[nH]c3c4[nH]c5ccc(OC)cc5c4c4c(c3c2c1)C(=O)NC4=O` [GW296115X], the “Percent Control” value in experiment [1] is 100%; in experiment [2], 28%; in [3], 87%; in [4], 89%; in [5], 97%; in [6] it was 42%. Also, the “Percent Control” value is recorded as 52% in [7], 67% in experiment [8], 90% in [9] and 95% in [10].

Consider `COc1cccc(-n2ncc3c(N/N=C/c4ccncc4)ncnc32)c1` [GW784752X], for which the “Percent Control” value was 91% in experiment [1]; 19% in experiment [2]; 100% in [3]; 99% in [4]; 100% in [5]; 100% in experiment [6]. Moreover, the “Percent Control” value in experiment [7] amounted to 100%; in experiment [8], 100%; in experiment [9], 88%; in experiment [10], 94%.

`NS(=O)(=O)c1ccc(N/N=C2\C(=O)Nc3ccc(C(=O)NCCc4c[nH]cn4)cc32)cc1` [GW300660X]: the “Percent Control” value in experiment [1] is 100%; in [2], 48%; in [3], 100%; in experiment [4], 100%; in [5], 100%; in experiment [6], 100%. Also, the “Percent Control” value in experiment [7] is 80%; in experiment [8] it was 92%; in [9], 100%; in experiment [10], 75%.

On to `COc1cc2ncn(-c3cc(O[C@H](C)c4ccccc4Cl)c(C(N)=O)s3)c2cc1OC` [GSK237701A], for which the “Percent Control” value is 15% in experiment [1]; 20% in experiment [2]; 100% in experiment [3]; 96% in [4]; 100% in [5]; 100% in [6]. The “Percent Control” value in experiment [7] is on record as 83%; in experiment [8], 62%; in [10], 1.8%.
